The values below come from article PMC11006913.

What all share (test): PBM; 200 nM protein, PBS
Common to all, as to details: dsDNA, one strand shown

The target of assay [1] is ALX4 (Homo sapiens, UniProt Q9H161 200-286).
The target in assay [2] is ALX4 (Homo sapiens, UniProt Q9H161 200-286, Q225E).
The target of assay [3] is MSX2 (Homo sapiens, UniProt P35548 130-214, R199I).
Assay [4] has as its target MSX2 (Homo sapiens, UniProt P35548 130-214).
Assay [5] deals with MSX2 (Homo sapiens, UniProt P35548 130-214, F161Y).
Sequence of MSX2 (Homo sapiens, UniProt P35548 130-214, F161Y) (P35548 130-214 F161Y): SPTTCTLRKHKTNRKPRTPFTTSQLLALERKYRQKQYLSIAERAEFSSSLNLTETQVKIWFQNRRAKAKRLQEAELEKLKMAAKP
Another assay has as its target HOXA4 (Homo sapiens, UniProt Q00056 201-287, R217L).
Assay [6] concerns the target ALX3 (Homo sapiens, UniProt O95076 139-225, N203S).
Assay [7] addresses T1, PAX4 (Homo sapiens, UniProt O43316 9-242, R200K).
T1 sequence: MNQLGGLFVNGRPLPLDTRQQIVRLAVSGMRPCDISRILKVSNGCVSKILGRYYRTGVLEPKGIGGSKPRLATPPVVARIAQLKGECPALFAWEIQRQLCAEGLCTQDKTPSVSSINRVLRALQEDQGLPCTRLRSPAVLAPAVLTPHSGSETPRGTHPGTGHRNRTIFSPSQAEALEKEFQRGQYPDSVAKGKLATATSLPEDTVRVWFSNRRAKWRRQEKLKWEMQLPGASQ

Assay [8] addresses PRRX1 (Homo sapiens, UniProt P54821 80-166, F113S).
In assay [9] the target is T2, PAX4 (Homo sapiens, UniProt O43316 9-242).
T2 sequence: T1 sequence with K192R

Assay [10] has as its target T3, PAX4 (Homo sapiens, UniProt O43316 9-242, R200Q).
T3 sequence: T1 sequence with K192Q

The target in assay [11] is T4, PAX4 (Homo sapiens, UniProt O43316 9-242, F177V).
T4 sequence: T1 sequence with F169V, K192R

The target in assay [12] is T5, PAX4 (Homo sapiens, UniProt O43316 9-242, F177Y).
T5 sequence: T1 sequence with F169Y, K192R

In assay [13] the target is T6, PAX4 (Homo sapiens, UniProt O43316 9-242, R227W).
T6 sequence: T1 sequence with K192R, R219W

In assay [14] the target is PRRX1 (Homo sapiens, UniProt P54821 80-166).
Sequence of PRRX1 (Homo sapiens, UniProt P54821 80-166) (P54821 80-166): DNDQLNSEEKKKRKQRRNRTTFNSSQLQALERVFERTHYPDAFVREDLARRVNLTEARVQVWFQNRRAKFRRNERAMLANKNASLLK
Assay [15] has as its target HOXB6 (Homo sapiens, UniProt P17509 132-218, K202E).
Assay [16] deals with HOXB6 (Homo sapiens, UniProt P17509 132-218).
Sequence of HOXB6 (Homo sapiens, UniProt P17509 132-218) (P17509 132-218): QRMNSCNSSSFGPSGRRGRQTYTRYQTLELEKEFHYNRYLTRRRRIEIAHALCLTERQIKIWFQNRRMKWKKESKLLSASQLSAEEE
In assay [17] the target is HOXA2 (Homo sapiens, UniProt O43364 129-215, R185T).
Sequence of HOXA2 (Homo sapiens, UniProt O43364 129-215, R185T) (O43364 129-215 R185T): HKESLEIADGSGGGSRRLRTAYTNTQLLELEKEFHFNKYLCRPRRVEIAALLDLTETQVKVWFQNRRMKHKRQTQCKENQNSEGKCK
Assay [18] deals with ALX3 (Homo sapiens, UniProt O95076 139-225, N203Q).
Sequence of ALX3 (Homo sapiens, UniProt O95076 139-225, N203Q) (O95076 139-225 N203Q): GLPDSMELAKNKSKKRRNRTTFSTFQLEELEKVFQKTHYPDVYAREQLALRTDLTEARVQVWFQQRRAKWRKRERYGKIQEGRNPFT
A further assay deals with PITX2 (Homo sapiens, UniProt Q99697 72-157).
Assay [19] has as its target HOXA2 (Homo sapiens, UniProt O43364 129-215, R185K).
Assay [20] has as its target ALX3 (Homo sapiens, UniProt O95076 139-225).
The target of assay [21] is ALX3 (Homo sapiens, UniProt O95076 139-225, L168Q).
Sequence of ALX3 (Homo sapiens, UniProt O95076 139-225, L168Q) (O95076 139-225 L168Q): as the sequence (O95076 139-225 N203Q) above, with L30Q, Q65N counted along it
In assay [22] the target is ALX3 (Homo sapiens, UniProt O95076 139-225, L168V).
Sequence of ALX3 (Homo sapiens, UniProt O95076 139-225, L168V) (O95076 139-225 L168V): as the sequence (O95076 139-225 N203Q) above, with L30V, Q65N counted along it
The target of assay [23] is HOXA2 (Homo sapiens, UniProt O43364 129-215, Y150S).
Sequence of HOXA2 (Homo sapiens, UniProt O43364 129-215, Y150S) (O43364 129-215 Y150S): as the sequence (O43364 129-215 R185T) above, with Y22S, T57R counted along it
In assay [24] the target is HOXA2 (Homo sapiens, UniProt O43364 129-215).
Sequence of HOXA2 (Homo sapiens, UniProt O43364 129-215) (O43364 129-215): as the sequence (O43364 129-215 R185T) above, with T57R counted along it

Residue numbers refer to the chain shown, from its start.

Sequence of ALX4 (Homo sapiens, UniProt Q9H161 200-286) (Q9H161 200-286): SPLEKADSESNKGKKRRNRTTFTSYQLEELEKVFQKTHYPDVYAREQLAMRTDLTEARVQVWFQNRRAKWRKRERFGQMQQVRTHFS
Sequence of ALX4 (Homo sapiens, UniProt Q9H161 200-286, Q225E) (Q9H161 200-286 Q225E): as the sequence (Q9H161 200-286) above, with Q26E counted along it
Sequence of MSX2 (Homo sapiens, UniProt P35548 130-214) (P35548 130-214): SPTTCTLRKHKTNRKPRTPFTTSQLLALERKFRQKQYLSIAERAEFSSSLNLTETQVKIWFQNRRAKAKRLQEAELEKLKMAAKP
Sequence of MSX2 (Homo sapiens, UniProt P35548 130-214, R199I) (P35548 130-214 R199I): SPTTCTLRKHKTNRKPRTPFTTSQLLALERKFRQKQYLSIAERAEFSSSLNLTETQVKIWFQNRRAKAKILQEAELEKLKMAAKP
Sequence of ALX3 (Homo sapiens, UniProt O95076 139-225, N203S) (O95076 139-225 N203S): as the sequence (O95076 139-225 N203Q) above, with Q65S counted along it
Sequence of HOXB6 (Homo sapiens, UniProt P17509 132-218, K202E) (P17509 132-218 K202E): as the sequence (P17509 132-218) above, with K71E counted along it
Sequence of HOXA4 (Q00056 201-287 R217L): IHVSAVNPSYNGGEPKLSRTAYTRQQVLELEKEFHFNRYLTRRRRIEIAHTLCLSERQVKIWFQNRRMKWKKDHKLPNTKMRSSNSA
Sequence of ALX3 (Homo sapiens, UniProt O95076 139-225) (O95076 139-225): as the sequence (O95076 139-225 N203Q) above, with Q65N counted along it
Sequence of HOXA2 (Homo sapiens, UniProt O43364 129-215, R185K) (O43364 129-215 R185K): as the sequence (O43364 129-215 R185T) above, with T57K counted along it
Sequence of PRRX1 (Homo sapiens, UniProt P54821 80-166, F113S) (P54821 80-166 F113S): as the sequence (P54821 80-166) above, with F34S counted along it

As for CGTGGAGC, the binding signal is 8.15 upbm affinity estimate (log intensity, higher = more binding, comparable within an allelic series) with ALX4 [1]; 8.37 upbm affinity estimate (log intensity, higher = more binding, comparable within an allelic series) with ALX4 [2]; 9.58 upbm affinity estimate (log intensity, higher = more binding, comparable within an allelic series) with MSX2 [3]; 9.61 upbm affinity estimate (log intensity, higher = more binding, comparable within an allelic series) with MSX2 [4]; 9.61 upbm affinity estimate (log intensity, higher = more binding, comparable within an allelic series) in the assay with MSX2 [5].
In the case of AAGTAATT, the binding signal was 13 upbm affinity estimate (log intensity, higher = more binding, comparable within an allelic series) with ALX4 [1]; 12 upbm affinity estimate (log intensity, higher = more binding, comparable within an allelic series) with ALX4 [2]; 12 upbm affinity estimate (log intensity, higher = more binding, comparable within an allelic series) with HOXA4; 8.65 upbm affinity estimate (log intensity, higher = more binding, comparable within an allelic series) in the assay with ALX3 [6].
Turning to CAGCCGGC, the binding signal is 9.11 upbm affinity estimate (log intensity, higher = more binding, comparable within an allelic series) with PAX4 [7]; 9.15 upbm affinity estimate (log intensity, higher = more binding, comparable within an allelic series) with PRRX1 [8]; 9.27 upbm affinity estimate (log intensity, higher = more binding, comparable within an allelic series) with PAX4 [9]; 9.43 upbm affinity estimate (log intensity, higher = more binding, comparable within an allelic series) in the assay with MSX2 [3]; 9.19 upbm affinity estimate (log intensity, higher = more binding, comparable within an allelic series) with PAX4 [10]; 9.05 upbm affinity estimate (log intensity, higher = more binding, comparable within an allelic series) with PAX4 [11]. Also, the binding signal with MSX2 [4] was 9.21 upbm affinity estimate (log intensity, higher = more binding, comparable within an allelic series); with PAX4 [12] it was 9.05 upbm affinity estimate (log intensity, higher = more binding, comparable within an allelic series); with MSX2 [5], 9.41 upbm affinity estimate (log intensity, higher = more binding, comparable within an allelic series); with PAX4 [13] it was 9.13 upbm affinity estimate (log intensity, higher = more binding, comparable within an allelic series); in the assay with PRRX1 [14] it was 8.9 upbm affinity estimate (log intensity, higher = more binding, comparable within an allelic series).
Take CTCTCGCC: the binding signal with ALX4 [1] is 7.89 upbm affinity estimate (log intensity, higher = more binding, comparable within an allelic series); with ALX4 [2], 8.06 upbm affinity estimate (log intensity, higher = more binding, comparable within an allelic series).
Regarding AGTCCGGC, the binding signal with PAX4 [7] was 9.22 upbm affinity estimate (log intensity, higher = more binding, comparable within an allelic series); with PAX4 [9] it was 9.22 upbm affinity estimate (log intensity, higher = more binding, comparable within an allelic series); with HOXB6 [15], 8.99 upbm affinity estimate (log intensity, higher = more binding, comparable within an allelic series); with PAX4 [10], 9.29 upbm affinity estimate (log intensity, higher = more binding, comparable within an allelic series); with PAX4 [11] it was 9.3 upbm affinity estimate (log intensity, higher = more binding, comparable within an allelic series); in the assay with PAX4 [12], 9.32 upbm affinity estimate (log intensity, higher = more binding, comparable within an allelic series). In addition, the binding signal with PAX4 [13] is 9.3 upbm affinity estimate (log intensity, higher = more binding, comparable within an allelic series); with HOXB6 [16], 8.89 upbm affinity estimate (log intensity, higher = more binding, comparable within an allelic series).
As for GAGGCACC, the binding signal is 8.21 upbm affinity estimate (log intensity, higher = more binding, comparable within an allelic series) in the assay with ALX4 [1]; 8.22 upbm affinity estimate (log intensity, higher = more binding, comparable within an allelic series) with ALX4 [2]; 7.41 upbm affinity estimate (log intensity, higher = more binding, comparable within an allelic series) in the assay with HOXA2 [17]; 7.66 upbm affinity estimate (log intensity, higher = more binding, comparable within an allelic series) with ALX3 [18]; 7.88 upbm affinity estimate (log intensity, higher = more binding, comparable within an allelic series) with PITX2; 10.5 upbm affinity estimate (log intensity, higher = more binding, comparable within an allelic series) in the assay with HOXA2 [19]. The binding signal is 7.72 upbm affinity estimate (log intensity, higher = more binding, comparable within an allelic series) with ALX3 [20]; 7.51 upbm affinity estimate (log intensity, higher = more binding, comparable within an allelic series) with ALX3 [21]; 7.67 upbm affinity estimate (log intensity, higher = more binding, comparable within an allelic series) with ALX3 [22]; 10.4 upbm affinity estimate (log intensity, higher = more binding, comparable within an allelic series) with HOXA2 [23]; 7.65 upbm affinity estimate (log intensity, higher = more binding, comparable within an allelic series) in the assay with ALX3 [6]; 7.42 upbm affinity estimate (log intensity, higher = more binding, comparable within an allelic series) with HOXA2 [24].
Take GTCTTAAA: the binding signal is 10.3 upbm affinity estimate (log intensity, higher = more binding, comparable within an allelic series) in the assay with PAX4 [7] and 10.4 upbm affinity estimate (log intensity, higher = more binding, comparable within an allelic series) with PAX4 [9].
